Experimental data: article PMC5540273 (PLoS ONE, 2017)

tested on: T1, YANK1; conditions: concentration: 1 μM,replicates: in singlicate; n = 1
T1 construct: gene STK32A
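Further: KINOMEscan kinase panel screen.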

Question: Which “%Inh” value does the source give for `CC(C(=O)NC1CCN(c2ccnc(Nc3ccc(F)cc3)n2)C1)c1ccc(Cl)cc1` (centres unmarked) [GSK1379713] here?
Answer: The value was 0%.

Question: For `CNC(=O)c1ccccc1Nc1nc(Nc2cccc(CS(C)(=O)=O)c2)ncc1C.O=CO` [GSK1520489], which “%Inh” value is on record?
Answer: The value was 44%.

Question: How did the “%Inh” value turn out when `COc1ccc(Nc2nccc(N3CCC(NC(=O)c4cccc(C#N)c4)C3)n2)cc1` (centres unmarked) [GSK1379730] was run?
Answer: The value was 0%.

Question: `CN1CCN(CCNc2nc3cc(Oc4ccc(NC(=O)Nc5cc(C(F)(F)F)ccc5F)cc4)ccc3[nH]2)CC1.Cl.Cl` [GW768504] was tested. Which “%Inh” value did it give?
Answer: The value was 0%.

Question: Which “%Inh” value does the source give for `COc1cc(Nc2nccc(N3CCC(NC(=O)c4cccc(C#N)c4)C3)n2)cc(OC)c1OC` (centres unmarked) [GSK1379751] here?
Answer: The value was 0%.

Question: How did the “%Inh” value turn out when `CSc1nccc(-c2c(-c3ccc(F)cc3)ncn2CCCN2CCOCC2)n1.Cl` [SB-217146] was run?
Answer: The value was 0%.

Question: `O=C(NCC1CC1)c1ccc(-c2cc(C(=O)NC3CC3)ccc2F)cc1` [GW810445] was tested. Which “%Inh” value did it give?
Answer: Its value is 0%.

Question: With `Cl.Cl.NC[C@H](CC1CCCCC1)NC(=O)c1ccc(-c2ccnc3[nH]ccc23)s1` [GSK1581428] as the molecule, how does the “%Inh” value read?
Answer: The value was 68%.

Question: For `Cc1cccc(-c2nc(Nc3ccncc3)c3sccc3n2)n1` [GW869641], which “%Inh” value is on record?
Answer: Its value is 20%.

Question: For `CCNCC(Cc1ccccc1)NC(=O)c1cc(Br)c(-c2ccnc3[nH]ccc23)s1.Cl.Cl` (centres unmarked) [GSK1383280], which “%Inh” value is on record?
Answer: The value was 23%.

Question: How did the “%Inh” value turn out when `CC(C)S(=O)(=O)N1CCN(Cc2ccc3c(c2)nc(NC(=O)c2ccsc2)n3C[C@H](O)c2ccccc2)CC1` [GW635815] was run?
Answer: Its value is 1%.

Question: With `CN(c1cccc(CNc2nc(Nc3ccc4c(c3)CC(=O)N4)ncc2C(F)(F)F)c1)S(C)(=O)=O` as the molecule, how does the “%Inh” value read?
Answer: The value was 0%.

Question: With `COc1cc2nccc(Nc3ccc(Oc4ccccc4)cc3)c2cc1OC.Cl` [GI261656] as the molecule, how does the “%Inh” value read?
Answer: The value was 7%.

Question: `c1ccc(Oc2ccc(Nc3ccnc4ccc(-c5ccccn5)cc34)cc2)cc1` [GW407034] was tested. Which “%Inh” value did it give?
Answer: Its value is 12%.

Question: Which “%Inh” value does the source give for `Cn1ccc2ncnc(Oc3ccc(NC(=O)Nc4cc(C(C)(C)C)on4)c(Cl)c3)c21` here?
Answer: Its value is 0%.

Question: How did the “%Inh” value turn out when `CS(=O)(=O)Nc1ccc(-c2ccnc3[nH]ccc23)cc1` [GSK993273] was run?
Answer: Its value is 12%.

Question: `FC(F)(F)c1cc(Br)cc(Nc2nccc(-c3cnn4ncccc34)n2)c1` [GW810578] was tested. Which “%Inh” value did it give?
Answer: The value was 0%.

Question: `Cn1ccc2ncnc(Oc3ccc(NC(=O)Nc4cccc(C(F)(F)F)c4)c(F)c3)c21` was tested. Which “%Inh” value did it give?
Answer: Its value is 0%.

Question: With `CN(c1ccccc1CNc1nc(Nc2ccc3c(c2)CC(=O)N3)ncc1C(F)(F)F)S(C)(=O)=O` as the molecule, how does the “%Inh” value read?
Answer: The value was 11%.

Question: With `O=C1NCCc2[nH]c(-c3ccncc3)cc21` as the molecule, how does the “%Inh” value read?
Answer: The value was 0%.

Question: Which “%Inh” value does the source give for `COc1cccc(CNC(=O)NC2CCN(c3ccnc(Nc4cc(OC)c(OC)c(OC)c4)n3)C2)c1` (centres unmarked) [GSK1379765] here?
Answer: The value was 0%.

Question: With `CC(C)c1nc(-c2cccc(NS(=O)(=O)c3ccccc3)c2)c(-c2ccnc(Nc3ccc4c(c3)CN(C)CC4)n2)s1` [GSK1649598] as the molecule, how does the “%Inh” value read?
Answer: The value was 20%.

Question: `C[C@@H](Oc1cc(-n2cnc3ccc(-c4ccncc4)cc32)sc1C(N)=O)c1ccccc1Cl` [GSK483724] was tested. Which “%Inh” value did it give?
Answer: The value was 18%.

Question: How did the “%Inh” value turn out when `Cc1ccc(C(=O)Nc2ccc(Oc3ccc4nc(NC(=O)C5CC5)cn4c3)c(F)c2)c(=O)n1-c1ccccc1` was run?
Answer: Its value is 0%.

Question: How did the “%Inh” value turn out when `CN1CCN(CCCNc2nccc(-c3c(-c4ccc(F)cc4)nn4cc(C(N)=O)ccc34)n2)CC1` [GW622475] was run?
Answer: The value was 20%.

Question: How did the “%Inh” value turn out when `CS(=O)c1ccc(-c2coc3ccc(-c4n[nH]c(=O)o4)cc23)cc1` (centres unmarked) was run?
Answer: Its value is 9%.

Question: `O=c1[nH]cc(-c2ccc(O)cc2)c2sc(-c3ccncc3)cc12` [GSK1033723] was tested. Which “%Inh” value did it give?
Answer: Its value is 10%.

Question: For `Cn1ccc2ncnc(Oc3ccc(NC(=O)Nc4cccc(C(F)(F)F)c4)c(Cl)c3)c21`, which “%Inh” value is on record?
Answer: Its value is 0%.

Question: How did the “%Inh” value turn out when `Cc1ccc(Nc2ccnc(Nc3ccc4c(c3)CS(=O)(=O)C4)n2)cc1O.Cl` [GW579362] was run?
Answer: Its value is 26%.

Question: With `Cc1ccn2nc(-c3ccc(F)cc3)c(-c3ccncc3)c2c1.Cl` [GW457859] as the molecule, how does the “%Inh” value read?
Answer: The value was 91.9%.

Question: For `C[C@@H](Oc1cc(-n2cnc3cc(-c4ccncc4)ccc32)sc1C(N)=O)c1ccccc1Cl` [GSK479719], which “%Inh” value is on record?
Answer: Its value is 7%.

Question: `Cc1ccc2c(-c3ccnc(Nc4ccc(C(F)(F)F)cc4)n3)cnn2n1` [GW819776] was tested. Which “%Inh” value did it give?
Answer: The value was 0%.

Question: `COc1cccc(C2=C(Nc3cccc(Cl)c3)C(=O)NC2=O)c1` [SB-341556] was tested. Which “%Inh” value did it give?
Answer: The value was 5%.

Question: How did the “%Inh” value turn out when `Cn1ccc2ncnc(Oc3ccc(NC(=O)Nc4cncc(C(F)(F)F)c4)c(Cl)c3)c21` was run?
Answer: Its value is 0%.

Question: For `O=C(Nc1ccccc1)c1cccc(Oc2ccc3nccn3n2)c1`, which “%Inh” value is on record?
Answer: The value was 0%.

Question: `O=C(Nc1cccc(C(F)(F)F)c1)c1cccc(Oc2ccc3nccn3n2)c1` was tested. Which “%Inh” value did it give?
Answer: Its value is 0%.

Question: For `Cn1cc(-c2cccc3c(N)c(C(N)=O)nnc23)cn1`, which “%Inh” value is on record?
Answer: Its value is 30%.

tested on: T2, YANK2; conditions: concentration: 1 μM,replicates: in singlicate; n = 1
T2 construct: gene STK32B

Question: Which “%Inh” value does the source give for `CC(C(=O)NC1CCN(c2ccnc(Nc3ccc(F)cc3)n2)C1)c1ccc(Cl)cc1` (centres unmarked) [GSK1379713] here?
Answer: Its value is 0%.

Question: How did the “%Inh” value turn out when `CNC(=O)c1ccccc1Nc1nc(Nc2cccc(CS(C)(=O)=O)c2)ncc1C.O=CO` [GSK1520489] was run?
Answer: The value was 0%.

Question: `COc1ccc(Nc2nccc(N3CCC(NC(=O)c4cccc(C#N)c4)C3)n2)cc1` (centres unmarked) [GSK1379730] was tested. Which “%Inh” value did it give?
Answer: Its value is 0%.

Question: How did the “%Inh” value turn out when `CN1CCN(CCNc2nc3cc(Oc4ccc(NC(=O)Nc5cc(C(F)(F)F)ccc5F)cc4)ccc3[nH]2)CC1.Cl.Cl` [GW768504] was run?
Answer: The value was 0%.

Question: With `COc1cc(Nc2nccc(N3CCC(NC(=O)c4cccc(C#N)c4)C3)n2)cc(OC)c1OC` (centres unmarked) [GSK1379751] as the molecule, how does the “%Inh” value read?
Answer: The value was 0%.

Question: With `CSc1nccc(-c2c(-c3ccc(F)cc3)ncn2CCCN2CCOCC2)n1.Cl` [SB-217146] as the molecule, how does the “%Inh” value read?
Answer: The value was 0%.

Question: How did the “%Inh” value turn out when `O=C(NCC1CC1)c1ccc(-c2cc(C(=O)NC3CC3)ccc2F)cc1` [GW810445] was run?
Answer: Its value is 0%.

Question: With `Cl.Cl.NC[C@H](CC1CCCCC1)NC(=O)c1ccc(-c2ccnc3[nH]ccc23)s1` [GSK1581428] as the molecule, how does the “%Inh” value read?
Answer: The value was 43%.

Question: For `Cc1cccc(-c2nc(Nc3ccncc3)c3sccc3n2)n1` [GW869641], which “%Inh” value is on record?
Answer: The value was 14%.

Question: With `CCNCC(Cc1ccccc1)NC(=O)c1cc(Br)c(-c2ccnc3[nH]ccc23)s1.Cl.Cl` (centres unmarked) [GSK1383280] as the molecule, how does the “%Inh” value read?
Answer: Its value is 0%.

Question: With `CC(C)S(=O)(=O)N1CCN(Cc2ccc3c(c2)nc(NC(=O)c2ccsc2)n3C[C@H](O)c2ccccc2)CC1` [GW635815] as the molecule, how does the “%Inh” value read?
Answer: The value was 0%.

Question: For `CN(c1cccc(CNc2nc(Nc3ccc4c(c3)CC(=O)N4)ncc2C(F)(F)F)c1)S(C)(=O)=O`, which “%Inh” value is on record?
Answer: Its value is 0%.

Question: `COc1cc2nccc(Nc3ccc(Oc4ccccc4)cc3)c2cc1OC.Cl` [GI261656] was tested. Which “%Inh” value did it give?
Answer: Its value is 0%.

Question: `c1ccc(Oc2ccc(Nc3ccnc4ccc(-c5ccccn5)cc34)cc2)cc1` [GW407034] was tested. Which “%Inh” value did it give?
Answer: The value was 0%.

Question: For `Cn1ccc2ncnc(Oc3ccc(NC(=O)Nc4cc(C(C)(C)C)on4)c(Cl)c3)c21`, which “%Inh” value is on record?
Answer: The value was 5%.

Question: With `CS(=O)(=O)Nc1ccc(-c2ccnc3[nH]ccc23)cc1` [GSK993273] as the molecule, how does the “%Inh” value read?
Answer: The value was 0%.

Question: How did the “%Inh” value turn out when `FC(F)(F)c1cc(Br)cc(Nc2nccc(-c3cnn4ncccc34)n2)c1` [GW810578] was run?
Answer: The value was 0%.

Question: Which “%Inh” value does the source give for `Cn1ccc2ncnc(Oc3ccc(NC(=O)Nc4cccc(C(F)(F)F)c4)c(F)c3)c21` here?
Answer: Its value is 0%.

Question: Which “%Inh” value does the source give for `CN(c1ccccc1CNc1nc(Nc2ccc3c(c2)CC(=O)N3)ncc1C(F)(F)F)S(C)(=O)=O` here?
Answer: Its value is 0%.

Question: With `O=C1NCCc2[nH]c(-c3ccncc3)cc21` as the molecule, how does the “%Inh” value read?
Answer: The value was 0%.

Question: Which “%Inh” value does the source give for `COc1cccc(CNC(=O)NC2CCN(c3ccnc(Nc4cc(OC)c(OC)c(OC)c4)n3)C2)c1` (centres unmarked) [GSK1379765] here?
Answer: Its value is 0%.

Question: How did the “%Inh” value turn out when `CC(C)c1nc(-c2cccc(NS(=O)(=O)c3ccccc3)c2)c(-c2ccnc(Nc3ccc4c(c3)CN(C)CC4)n2)s1` [GSK1649598] was run?
Answer: Its value is 28%.

Question: With `C[C@@H](Oc1cc(-n2cnc3ccc(-c4ccncc4)cc32)sc1C(N)=O)c1ccccc1Cl` [GSK483724] as the molecule, how does the “%Inh” value read?
Answer: The value was 1%.

Question: `Cc1ccc(C(=O)Nc2ccc(Oc3ccc4nc(NC(=O)C5CC5)cn4c3)c(F)c2)c(=O)n1-c1ccccc1` was tested. Which “%Inh” value did it give?
Answer: Its value is 0%.

Question: `CN1CCN(CCCNc2nccc(-c3c(-c4ccc(F)cc4)nn4cc(C(N)=O)ccc34)n2)CC1` [GW622475] was tested. Which “%Inh” value did it give?
Answer: Its value is 17%.

Question: How did the “%Inh” value turn out when `CS(=O)c1ccc(-c2coc3ccc(-c4n[nH]c(=O)o4)cc23)cc1` (centres unmarked) was run?
Answer: Its value is 10%.

Question: Which “%Inh” value does the source give for `O=c1[nH]cc(-c2ccc(O)cc2)c2sc(-c3ccncc3)cc12` [GSK1033723] here?
Answer: The value was 0%.

Question: `Cn1ccc2ncnc(Oc3ccc(NC(=O)Nc4cccc(C(F)(F)F)c4)c(Cl)c3)c21` was tested. Which “%Inh” value did it give?
Answer: The value was 0%.

Question: With `Cc1ccc(Nc2ccnc(Nc3ccc4c(c3)CS(=O)(=O)C4)n2)cc1O.Cl` [GW579362] as the molecule, how does the “%Inh” value read?
Answer: Its value is 0%.

Question: `Cc1ccn2nc(-c3ccc(F)cc3)c(-c3ccncc3)c2c1.Cl` [GW457859] was tested. Which “%Inh” value did it give?
Answer: Its value is 13%.

Question: For `C[C@@H](Oc1cc(-n2cnc3cc(-c4ccncc4)ccc32)sc1C(N)=O)c1ccccc1Cl` [GSK479719], which “%Inh” value is on record?
Answer: The value was 0%.

Question: For `Cc1ccc2c(-c3ccnc(Nc4ccc(C(F)(F)F)cc4)n3)cnn2n1` [GW819776], which “%Inh” value is on record?
Answer: Its value is 0%.

Question: How did the “%Inh” value turn out when `COc1cccc(C2=C(Nc3cccc(Cl)c3)C(=O)NC2=O)c1` [SB-341556] was run?
Answer: The value was 0%.

Question: With `Cn1ccc2ncnc(Oc3ccc(NC(=O)Nc4cncc(C(F)(F)F)c4)c(Cl)c3)c21` as the molecule, how does the “%Inh” value read?
Answer: The value was 2%.

Question: `O=C(Nc1ccccc1)c1cccc(Oc2ccc3nccn3n2)c1` was tested. Which “%Inh” value did it give?
Answer: The value was 0%.

Question: How did the “%Inh” value turn out when `O=C(Nc1cccc(C(F)(F)F)c1)c1cccc(Oc2ccc3nccn3n2)c1` was run?
Answer: The value was 0%.

Question: How did the “%Inh” value turn out when `Cn1cc(-c2cccc3c(N)c(C(N)=O)nnc23)cn1` was run?
Answer: The value was 0%.
